# Rows were chosen to be rich in hits. Some 3% of all compounds tested hit in one or more screens of this group.
# KCNH2 3.1 inh = KCNH2 3.1 (human) potassium channel inhibition; U2OS KCNH2 3.1, thallium flux FluxOr; hits give low values; activity change, % (tested at about 1.8 µM); AID 720553; hit rate 0.95% among 340,000;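 active = maximum activity change below -70%; inconclusive = maximum activity change from -70% to -50%; inactive = maximum activity change above -50%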;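 also: thallium influx rate constant from kinetic fluorescence after stimulation buffer; % is scaled to controls: 0 for no effect and ±100 for the full control effect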
#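 Virally transduced U2OS (3.1 isoform, 4 h infection in dark at RT) → overnight 37 C → FluxOr + Red40 in HBSS/HEPES, 45 min → stimulation buffer, 2 min kinetic read → rate constant vs DMSO controls.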
# LDHA inh = blocks human lactate dehydrogenase A. P00338. purified LDHA, NADH/diaphorase-resazurin fluorescence; hits give low values. activity change, % (values are at about 110 or 230 µM). hit rate 0.15% among 480,000; in the data active = activity change below about -30%; inconclusive = mostly about -25% to -30%;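 also: plate controls were DMSO wells for no effect and wells without enzyme for full effect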
#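 Enzyme activity of human lactate dehydrogenase 5 (2 nM; 0.06 mM NADH, 0.2 mM pyruvate, 5 min, RT) is measured via a resazurin/diaphorase fluorescence readout of residual NADH.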
# KCNH2 WT inh = KCNH2 (human, wildtype) channel inhibition. Q12809. U2OS, BacMam KCNH2, thallium flux FluxOr; hits give low values. activity change, % at 1.84 µM. hit rate 0.37% among 340,000. AID 720551;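 active = maximum activity change below -70%; inconclusive = maximum activity change between -70% and -50%; inactive = maximum activity change above -50%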; also: % is scaled to controls: 0 for no effect and ±100 for the full control effect
#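 U2OS cells transduced with wild-type KCNH2 virus are loaded with FluxOr dye for 45 min, and thallium flux is measured in kinetic reads before and after stimulation buffer. Rate constants are normalized to DMSO controls.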
# BCR signal inh = chronic active BCR signaling inhibition | ABC-DLBCL IkBa-CBG/CBR reporter, luminescence ratio, 4 h | Potency, µM (series often up to 46.1 µM), inactives show at the top dose activity change, negative = inhibition, actives largely listed as inhibitors | hit rate 0.05% among 340,000; active = well fitted inhibition curve with a large enough effect in the signal ratio, with a control signal flat, not every such curve was filed as active; inconclusive = small, poorly fitted or top-dose-only effect, or effect the other way, or a change in a side signal; the % refers to the signal ratio;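 also: potency is read from the fitted curve at half-maximal effect; plate controls were basal doxycycline-induced cells for no effect and cells given 10 µM MG132 for full effect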
#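 Concentration-response series (up to 46 uM) were applied to TMD8 dual-reporter cells for 4 h at 37C with doxycycline. Green/red ratio, after filter-overlap correction, defined %Activity; red signal alone was normalised to basal cells and zero luminescence.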
# ClpP mod = qHTS Assay for Activators of ClpP; AID 651965, 2013; ATP-dependent Clp protease proteolytic subunit (Bacillus subtilis (strain 168)), P80244; hit rate 1.9% among 340,000; purified B. subtilis ClpP, FRET peptide cleavage, 20 min; Potency, µM (top dose mostly 57.5 µM), for the others: at the highest dose activity change, negative = active; active = well fitted falling curve with a large enough effect; inconclusive = small, poorly fitted or top-dose-only effect; inactive = no such curve, though single readings can be large or run the other way; also: potency is read from the fitted curve at half-maximal effect; the source files actives as falling curves though it sought activators and does not explain the sign; nearly all actives have a fitted effect of over 65% in size
#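 FRET quenching reversal measured ClpP activation: 10 microg/mL B. subtilis ClpP at pH 8 with the FRET-FV decapeptide, read at 430 nm after 320 nm excitation. The 20-min minus 0-min signal was scaled between DMSO/no-enzyme wells and ADEP (5.8 microM final).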
# 12-LOX inh = inhibitors of human 12S-lipoxygenase ALOX12 | AID 1671190 | hit rate 1.1% among 580,000 | P18054 | purified 12hLO, xylenol orange hydroperoxide absorbance | Potency, µM (top dose mostly 108 µM), inactives show at the top dose activity change, negative = inhibition, usual class: inhibitors; active = well fitted inhibition curve with a large enough effect; inconclusive = small, poorly fitted or top-dose-only effect, or another doubt; inactive = no such curve, though single readings can be large or run the other way; also: potency is read from the fitted curve at half-maximal effect; % is scaled to controls: 0 for no effect and ±100 for the full control effect
# Target sequence (P18054 whole entry, looked up): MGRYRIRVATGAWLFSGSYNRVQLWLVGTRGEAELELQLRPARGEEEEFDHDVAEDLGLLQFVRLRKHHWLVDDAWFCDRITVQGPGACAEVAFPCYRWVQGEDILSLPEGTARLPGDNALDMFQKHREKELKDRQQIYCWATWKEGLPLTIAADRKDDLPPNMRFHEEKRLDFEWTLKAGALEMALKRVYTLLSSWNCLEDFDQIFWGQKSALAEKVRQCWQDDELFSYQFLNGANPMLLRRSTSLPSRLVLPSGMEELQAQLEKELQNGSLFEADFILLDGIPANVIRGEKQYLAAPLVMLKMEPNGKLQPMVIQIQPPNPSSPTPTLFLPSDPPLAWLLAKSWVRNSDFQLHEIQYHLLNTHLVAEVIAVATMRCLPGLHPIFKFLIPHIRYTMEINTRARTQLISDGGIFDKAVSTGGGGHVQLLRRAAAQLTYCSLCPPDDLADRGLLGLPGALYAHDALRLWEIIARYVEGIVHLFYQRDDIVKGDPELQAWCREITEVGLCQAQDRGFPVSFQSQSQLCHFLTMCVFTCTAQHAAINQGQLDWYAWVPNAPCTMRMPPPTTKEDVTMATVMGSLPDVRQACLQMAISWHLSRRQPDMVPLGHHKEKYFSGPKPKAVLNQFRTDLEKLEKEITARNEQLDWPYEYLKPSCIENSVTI
#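 Purified human 12hLO (150 nM final) in 25 mM Hepes, 0.01% Triton X-100, pH 7.0 was preincubated 15 min at room temperature with compound. Then 40 uM arachidonic acid was added, 30 min. Hydroperoxide was read by Fe-XO absorbance ratio 573/405 nm.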
# Numbers without * were called inactive; i = inactive; ? = inconclusive; . = no result given; [ ] = remark or other dose.
SMILES,KCNH2 3.1 inh,LDHA inh,KCNH2 WT inh,BCR signal inh,ClpP mod,12-LOX inh
COc1cc(OC)cc(-c2nnc(NC(=O)CCS(=O)(=O)c3ccc(F)cc3)o2)c1,-75*,3,0,-8%,-18%,-2%
CCc1ccc2[nH]c(=O)c(CN(CCN(C)C)C(=O)Nc3ccccc3OC)cc2c1,-48,-5,-11,-2%,28µM*,0%
CCOC(=O)c1ccc2ncc(C(=O)OCC)c(NCCCOC(C)=O)c2c1,.,8,.,.,.,44%
COC(=O)c1[nH]c2cc(OC)ccc2c1NC(=O)CCN1CCN(c2ccccc2)CC1,-44,-12,12,?,-14%,0%
COc1ccc(Nc2nc(N)c([N+](=O)[O-])c(N3CCOCC3)n2)cc1,-8,2,-6,-12%,-2%,0%
CC(C)(C)c1ccc(OCC(=O)NNC(=O)CCc2ccccc2)cc1,14,-3,-5,-8%,1%,0%
CCCCC(=O)NC(=S)Nc1cc(C(=O)O)ccc1OC,1,-9,-5,?,.,?
O=C(c1ccccc1F)N(Cc1cccc2[nH]ccc12)C1CC1,.,6,.,.,.,1%
N#Cc1c(-c2ccccc2)cc(-c2ccc(Cl)cc2)c(C#N)c1N,.,0,.,.,.,?
COc1ccc2c(C)c(CCC(=O)O)c(=O)oc2c1,.,-8,.,.,.,5%
COc1cccc(OC)c1NC(=O)CN1CCN(C)CC1,8,-32*,23,?,.,?
CCCc1cc2c(O)ccc(O)c2c(=O)o1,.,.,.,.,.,35µM*
CC(=O)Nc1ccc(OC(=O)c2cccs2)cc1,-93*,-1,-7,?,-1%,-30%
CC(=O)Nc1ccc(S(=O)(=O)NCCC(=O)Nc2cccc(Cl)c2)cc1,10,6,3,?,.,-7%
CCOC(=O)c1cc2cccc(C(C)C)c2[nH]1,.,5,.,.,.,-2%
CC(OC(=O)Cc1c[nH]c2ccccc12)C(=O)NC(N)=O (stereo not given),.,?,.,.,.,9%
CCOC(=O)C1(CCOc2ccccc2)CCN(Cc2cccc(OC)c2O)CC1,-113*,2,-102*,-9%,.,7.1µM*
Cc1ccc2nc(CC(C)(C)CC(=O)O)c[n+]([O-])c2c1,.,-6,.,.,.,?
Cn1c(=O)[nH]c(=O)c2c1nc(NCCCN1CCOCC1)n2Cc1ccc(F)cc1,.,0,.,.,.,14%
O=C(CSc1ncnc2sc3c(c12)CCC3)NCc1ccc(F)cc1,.,13,.,.,.,2%
C(=N\C(/N=C/c1ccco1)c1ccco1)/c1ccco1,8,3,4,0%,16µM*,10%
Fc1ccc(CNc2nc(-c3ccco3)cc(C(F)(F)F)n2)cc1,-2,2,-7,11%,25µM*,-9%
Cn1cc(CNCc2cnc3ccccn23)c(-c2ccc(Oc3ccccc3)cc2)n1,-207*,1,i,-2%,.,-1%
Cc1ccc(-c2cn(-c3ccccc3)c(=S)[nH]2)cc1C,4,-8,-1,?,.,35µM*
C[C@@]12CCC=C[C@H]1[C@H](c1ccc(F)c(/C=C/c3ccccc3)c1)N(Cc1ccccc1)C2=O,4,-3,-17,13%,28µM*,-2%
SMILES,KCNH2 3.1 inh,LDHA inh,KCNH2 WT inh,BCR signal inh,ClpP mod,12-LOX inh
Cc1c(NC(=O)c2cccc(F)c2)c(=O)n(-c2ccccc2)n1C,-109*,4,-3,6%,0%,7%
Cc1cccc(C)c1-n1nnnc1C1(C)CCC(=O)N1c1ccc(N2CCOCC2)cc1 (stereo not given),.,1,.,.,-7%,11µM*
CCNC(=O)NC(=O)COC(=O)c1cc(C)nc2ccccc12,.,5,.,.,.,?
O=C(NN1C(=O)c2ccc3c4c(ccc(c24)C1=O)CC3)c1ccc(Br)cc1,-2,-4,-3,6%,13µM*,0%
COc1ccc(CC(=O)N2N=C(c3cccc(Br)c3)CC2(O)C(F)(F)F)cc1 (stereo not given),.,-23,.,.,.,14µM*
O=c1[nH]c2ccccc2c(O)c1Cc1ccccc1,-21,-7,2,?,-9%,-5%
O=C(O)C/C(=C/c1ccc(Br)cc1)c1nc2ccccc2s1,.,6,.,.,.,32µM*
CCOC(=O)C1C(=O)C=C(c2ccc(C)cc2)CC1c1ccc(Cl)cc1 (stereo not given),.,-3,.,.,.,-4%
Cc1ccc(N/N=C/c2cccc(C(F)(F)F)c2)cc1Cl,.,4,.,.,.,3.5µM*
CCOc1ccc(CCNC(=O)c2cnc3sc(N4CCOCC4)nn3c2=O)cc1,.,-6,.,.,?,-28%
Cc1ccc(CNC(=O)c2cc3c(=O)n(Cc4cccnc4)ccc3nc2C)cc1,.,-2,.,.,28µM*,5%
Cc1[nH]c(=O)c(C#N)c2c1COC(C)(C)C2,12,-5,0,1%,.,.
Cc1cccc(N2CCN(CC(O)COc3ccccc3)CC2)c1 (stereo not given),-2,-5,42,.,1%,-11%
O=C(CSc1nnc(Nc2ccccc2)s1)c1ccc(Cl)s1,.,-1,.,.,.,-15%
Cc1nnc(NC(=O)c2cccc3c2ccn3C)s1,.,-3,.,.,.,0%
COc1ccc(N(CC(=O)NCCSCc2ccccc2Cl)S(C)(=O)=O)cc1Cl,-74*,-15,-1,-8%,-2%,0%
O=C(Nc1ccc(Cl)cc1)c1cccc(N2C(=O)C3C4CCC(C4)C3C2=O)c1 (stereo not given),-28,-1,-2,?,-3%,-2%
CC(C)C[C@@H]1N[C@H](C(=O)NCCN(C)C)Cc2c[nH]c3cccc1c23,.,.,.,.,.,73%[176 µM]
CCCn1c(C)cnc1CC1CCCN(C(=O)CC2CCCC2)C1 (stereo not given),.,.,.,.,.,42%
CCOC(=O)CNc1c(-c2ccc(O)cc2)nc2ccccn12,-1,-8,10,?,32µM*,-27%
O=C(COc1ccc(-c2ccccc2)cc1)NCCc1c[nH]c2ccccc12,.,1,.,.,.,-8%
COc1ccccc1C(=O)N1CCC2(CC1)OC(=O)N(Cc1ccccc1C#N)C2(C)c1ccccc1 (stereo not given),.,.,.,.,.,17%
CN1CCN(c2ncncc2-c2ccccc2Cl)CC1,.,.,.,.,.,40µM*
Cn1cc(CN2CCC(C(=O)NC(c3ccc(F)cc3)c3ccc4ccccc4n3)CC2)c2ccccc21 (stereo not given),.,-2,.,.,1%,45µM*
O=C(Nc1ccc(C(=O)Nc2ccc(C(=O)Nc3ccc(S(=O)(=O)O)c4cc(S(=O)(=O)O)cc(S(=O)(=O)O)c34)cc2)cc1)Nc1ccc(C(=O)Nc2ccc(C(=O)Nc3ccc(S(=O)(=O)O)c4cc(S(=O)(=O)O)cc(S(=O)(=O)O)c34)cc2)cc1,.,.,.,.,.,-1%
COc1ccc(-c2nnc(Nc3nc4c(OC)cccc4s3)o2)cc1,22,-19,-16,?,40µM*,-2%
CNc1nc(-c2cn(CCC#N)c3ccccc23)cs1,.,-20,.,.,.,?

# Screening data as filed in PubChem.
